Reference: PubChem BioAssay (NCATS)
Inconclusive results are not listed. The source made the active and inactive calls. Unless noted, calls come from the whole dose curve; as a rule, active = well fitted curve in the direction sought with a large enough effect; inconclusive = small, poorly fitted or top-dose-only effect, or another doubt; inactive = no such curve, though single readings can be large; an effect the other way counts as inactive or inconclusive.

Tests used:
[1] = P-glycoprotein substrates identified in KB-3-1 adenocarcinoma cell line, qHTS therapeutic library screen (AID 1346986); note: nearly all actives have a fitted effect of over 60% in size
Method in brief: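 Dose-response cytotoxicity, KB-3-1 vs P-gp-high KB-8-5-11, no colchicine in assay medium. Read: CellTiter-Glo at 72 h.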

[2] = test system: Zika virus NS2B-NS3 protease (unlinked complex); assay: Primary screen GU Rhodamine qHTS for Zika virus inhibitors: Unlinked NS2B-NS3 protease assay (AID 1347159); note: % is set by controls: 0 for no effect and ±100 for the full control effect; nearly all actives have a fitted effect of over 60% in size
Method in brief: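 Percent inhibition came from the 15-min rise in Rhodamine110 fluorescence (1.5 microM substrate, ~15% conversion), normalized to no-inhibitor and no-enzyme wells and Hill-fitted. Unlinked protease, 25 nM, pH 8.0 Tris buffer; compounds up to 114 microM, 15-min preincubation.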

[3] = test system: Zika virus NS2B-NS3 protease (linked construct); assay: Primary screen NINDS Rhodamine qHTS for Zika virus inhibitors (AID 1347160); note: nearly all actives have a fitted effect of over 55% in size; for activity change, negative = inhibition: % is set by controls: 0 for no effect and ±100 for the full control effect
Method in brief: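 Rhodamine110-peptide cleavage (1.5 µM substrate) by 25 nM linked NS2B-NS3 enzyme at pH 8.0 (Tris, Tween 20), after 15 min RT preincubation with compounds; 15-min fluorescence change normalized to controls and Hill-fitted.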

[4] = target: Calcium and integrin-binding protein 1 (Homo sapiens) (UniProt Q99828); assay: Primary qHTS for Identification of Calcium Integrin Binding Protein 1 (CIB1) Competitor (AID 1508620);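 note: GST tagged CIB1 binding a fluorescein labelled alphaIIb integrin peptide tracer; top concentration of the series differs between compounds; % is set by controls: 0 for no effect and ±100 for the full control effect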
Chain of Calcium and integrin-binding protein 1 (Homo sapiens) (Q99828 whole entry, looked up): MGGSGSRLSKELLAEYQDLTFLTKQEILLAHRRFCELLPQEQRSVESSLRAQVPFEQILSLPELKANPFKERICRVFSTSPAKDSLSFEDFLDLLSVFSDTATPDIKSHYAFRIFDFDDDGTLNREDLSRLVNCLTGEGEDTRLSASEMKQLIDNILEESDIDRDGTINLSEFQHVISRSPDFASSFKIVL
Method in brief: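 CIB1-GST (1 uM final) and compound incubated 15 min at room temperature before adding FITC-alphaIIb peptide tracer (100 nM final). Competition for binding read by fluorescence polarization (ex 480, em 540) after another 15 min at room temperature.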

[5] = target: Cytochrome P450 2D6 (Homo sapiens) (UniProt P10635); assay: Cytochrome P450 family 2 subfamily D member 6 (CYP2D6) small molecule antagonists: luciferase biochemical (cell-free) qHTS assay (AID 1645840; active = well fitted curve in the direction sought with a large enough effect in the repeat runs; an effect the other way counts as inactive or inconclusive; note: nearly all actives have a fitted effect of over 55% in size; note: potency is the fitted concentration of half-maximal effect; for activity change, negative = inhibition: % is set by controls: 0 for no effect and ±100 for the full control effect)
Chain of Cytochrome P450 2D6 (Homo sapiens) (P10635 whole entry, looked up): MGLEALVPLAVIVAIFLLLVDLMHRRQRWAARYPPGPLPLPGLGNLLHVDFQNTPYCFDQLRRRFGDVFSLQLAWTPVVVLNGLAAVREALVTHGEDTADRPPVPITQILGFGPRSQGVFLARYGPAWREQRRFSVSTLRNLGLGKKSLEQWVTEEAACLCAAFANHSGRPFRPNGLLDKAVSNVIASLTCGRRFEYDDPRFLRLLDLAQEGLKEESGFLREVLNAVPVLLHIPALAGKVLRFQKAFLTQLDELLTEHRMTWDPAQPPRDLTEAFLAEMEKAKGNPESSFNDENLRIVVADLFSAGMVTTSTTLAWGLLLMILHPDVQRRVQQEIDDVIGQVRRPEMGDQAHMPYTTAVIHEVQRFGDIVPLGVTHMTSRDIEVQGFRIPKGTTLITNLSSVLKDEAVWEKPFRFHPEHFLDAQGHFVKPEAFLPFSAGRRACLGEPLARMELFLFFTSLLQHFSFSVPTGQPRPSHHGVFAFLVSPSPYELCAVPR
Method in brief: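 P450-Glo CYP2D6 system: proluciferin substrate converted by enzyme to luciferin, read by luminescence proportional to activity. Enzyme-substrate mix with compound 10 min at room temperature, then NADPH regeneration 1 h before detection reagent.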

[6] = Primary fluorescence-based thiol-reactive (MSTI) qHTS assay for identification of artifact compounds. (AID 1845221); note: nearly all actives have a fitted effect of over 65% in size; note: potency is the fitted concentration of half-maximal effect
Method in brief: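 Reactivity toward the thiol probe MSTI (4 uM) is scored by fluorescence at Ex/Em 525/598 nm after 1 h at room temperature. Acetyl-MSTI and MSTI define the activity scale.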

[7] = Primary redox qHTS assay for identification of artifact compounds. (AID 1845223);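 note: 0% = DMSO and 100% = reference compound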
Method in brief: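 Redox-cycling detection via DTT (250 uM final) oxidation coupled to Amplex Red (25 uM)/HRP (250 mU/mL) in HBSS. 15 min preincubation plus 30 min after DTT, room temperature. Ex/Em 525/598 nm; 4-parameter Hill fit against DMSO and 10 uM DA3003.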

[8] = test system: KB-3-1; assay: Cytotoxic Profiling of Annotated Libraries Using Quantitative High-Throughput Screening (AID 1296008); details: Five cell lines viability, CellTiter-Glo ATP luminescence, 48-72 h; max response: stronger effect = lower value; note: nearly all actives have a fitted effect of over 60% in size; note: potency is the fitted concentration of half-maximal effect; for max response: % is set by controls: 0 for no effect and ±100 for the full control effect
Method in brief: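 Cytotoxicity was measured as CellTiter-Glo ATP luminescence, read after 10 min at room temperature. Compound treatment of the cells lasted 48 or 72 hr at 37 degrees Celsius in a qHTS format.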

[9] = test system: CAOV3; assay: Primary qHTS to identify gynecologic anti-cancer compounds using libraries of approved drugs and bioactive compounds (AID 1345084); details: Gynecologic cancer cell panel viability, ATPlite luminescence, 48 h; series mostly up to 57.5 µM; note: nearly all actives have a fitted effect of over 55% in size; note: potency is the fitted concentration of half-maximal effect
Method in brief: (§1)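 Measured: luminescence after ATPlite addition (15 min, RT). Exposure: 48 h, 37 C, 5% CO2.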

[10] = test system: JEG-3; assay: as above; details: Gynecologic cancer cell panel viability, ATPlite luminescence, 48 h; series mostly up to 57.5 µM
Method in brief: as §1

[11] = test system: SKOV3; assay: as above; details: Gynecologic cancer cell panel viability, ATPlite luminescence, 48 h; series mostly up to 57.5 µM
Method in brief: as §1

[12] = test system: CRL-7250; assay: qHTS assay to identify novel small-molecules to repurpose for Merkel cell carcinoma treatment (AID 1296009); details: MCC and control cell lines, CellTiter-Glo viability, 72 h; series mostly up to 92 µM; note: nearly all actives have a fitted effect of over 60% in size
Method in brief: (§2)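 Cell viability measured by CellTiter-Glo following 72 hr compound treatment at 37 degree celsius, with NPC and MIPE libraries tested in 8- and 11-point concentration series.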

[13] = target: Cytochrome P450 2C9 (Homo sapiens) (UniProt P11712); assay: Cytochrome P450 family 2 subfamily C member 9 (CYP2C9) small molecule antagonists: luciferase biochemical (cell-free) qHTS assay (AID 1645842; active = well fitted curve in the direction sought with a large enough effect in the repeat runs; an effect the other way counts as inactive or inconclusive; note: nearly all actives have a fitted effect of over 55% in size; note: potency is the fitted concentration of half-maximal effect)
Chain of Cytochrome P450 2C9 (Homo sapiens) (P11712 whole entry, looked up): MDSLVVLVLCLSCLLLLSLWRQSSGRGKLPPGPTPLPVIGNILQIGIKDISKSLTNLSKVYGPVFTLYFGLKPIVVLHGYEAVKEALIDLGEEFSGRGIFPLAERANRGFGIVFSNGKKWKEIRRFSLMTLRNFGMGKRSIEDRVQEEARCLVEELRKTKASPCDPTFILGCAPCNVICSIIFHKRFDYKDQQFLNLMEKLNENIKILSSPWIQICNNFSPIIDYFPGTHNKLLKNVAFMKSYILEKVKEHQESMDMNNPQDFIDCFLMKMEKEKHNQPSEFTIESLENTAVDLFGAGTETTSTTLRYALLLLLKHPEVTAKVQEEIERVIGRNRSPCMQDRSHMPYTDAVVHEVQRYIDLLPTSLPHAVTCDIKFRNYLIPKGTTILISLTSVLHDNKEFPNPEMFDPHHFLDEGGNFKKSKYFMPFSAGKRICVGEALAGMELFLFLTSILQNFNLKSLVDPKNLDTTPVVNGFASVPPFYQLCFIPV
Method in brief: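 P450-Glo CYP2C9 system: proluciferin substrate with enzyme in mix containing 0.4% BSA, 10 min at room temperature, then NADPH regeneration solution added and incubated 1 h at 37C. Detection reagent stopped reaction; luminescence read after 20 min as RLU.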

[14] = test system: HACAT; assay: qHTS assay to identify novel small-molecules to repurpose for Merkel cell carcinoma treatment (AID 1296009); details: MCC and control cell lines, CellTiter-Glo viability, 72 h; at 44.8 µM (top of the series) unless noted; note: nearly all actives have a fitted effect of over 60% in size
Method in brief: as §2

[15] = target: Catechol O-methyltransferase (Homo sapiens) (UniProt P21964); assay: Confirmatory Screen for Target Class Profiling of Small Molecule Inhibitors of Methyltransferases (AID 1745852); details: MTase-Glo luminescence, SAH detection, recombinant enzyme; measured here: COMT max response; stronger effect = lower value
Chain of Catechol O-methyltransferase (Homo sapiens) (P21964 whole entry, looked up): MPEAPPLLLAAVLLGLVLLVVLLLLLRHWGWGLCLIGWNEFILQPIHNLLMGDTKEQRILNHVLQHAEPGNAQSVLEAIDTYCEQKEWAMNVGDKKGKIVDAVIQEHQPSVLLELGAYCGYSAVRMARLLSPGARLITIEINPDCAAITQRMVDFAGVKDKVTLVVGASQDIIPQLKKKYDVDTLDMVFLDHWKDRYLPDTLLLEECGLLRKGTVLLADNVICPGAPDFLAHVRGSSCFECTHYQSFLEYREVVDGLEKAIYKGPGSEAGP

[16] = target: Guanidinoacetate N-methyltransferase (Homo sapiens) (UniProt Q14353); assay: as above; details: activity change, negative = inhibition: at 57.3 µM (top of the series) unless noted
[17] = target: Nicotinamide N-methyltransferase (Homo sapiens) (UniProt P40261); assay: as above; details: MTase-Glo luminescence, SAH detection, recombinant enzyme; measured here: NNMT max response; stronger effect = lower value
Chain of Nicotinamide N-methyltransferase (Homo sapiens) (P40261 whole entry, looked up): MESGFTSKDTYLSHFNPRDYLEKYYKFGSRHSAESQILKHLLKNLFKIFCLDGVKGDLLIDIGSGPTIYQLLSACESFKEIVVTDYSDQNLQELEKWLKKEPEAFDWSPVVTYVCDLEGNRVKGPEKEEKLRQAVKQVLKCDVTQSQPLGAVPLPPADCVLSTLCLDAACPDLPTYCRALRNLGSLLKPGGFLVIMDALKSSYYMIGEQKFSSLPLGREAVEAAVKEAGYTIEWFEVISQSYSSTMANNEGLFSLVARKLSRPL

[18] = Cytotoxicity counterscreen for inhibitors of SARS-CoV-2 cell entry (AID 1645845; calls by dose curve; note: nearly all actives have a fitted effect of over 50% in size)
Method in brief: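 ATP-content luminescence (ATPLite 1step, 15 min RT) read after 48 h compound exposure of Expi293F cells stably expressing human ACE2; normalized to cells-only wells and media-only wells.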

Cc1c(Cl)c(OCC(=O)N2CCN(C)CC2)nc2sc(C(=O)NC3CC3)c(N)c12
inactive: Potency [1] | Potency [2] | Potency [3] | Potency [4] | Potency [5] | Potency [6] | Potency [7] | outcome [8] | Potency [9] | Potency [10] | Potency [11]

C/C=C(/C)C1C=CC2CC(C)CC(C)C2C1/C(O)=C1\C(=O)NC(CC(C)(O)C(=O)O)C1=O (centres undefined)
inactive: Potency [4] | max response [8] 4.77% | Potency [12] | Potency [10] | Potency [11]

CCC(C)/C=C(C)/C=C/C1=CC2=C(Cl)C(=O)C(C)(OC(C)=O)C(=O)C2=CO1 (centres undefined)
inactive: Potency [4] | max response [8] -15.5% | Potency [9] | Potency [10] | Potency [11]
active: Potency [6] 1.31 µM

C1=C(c2cnc[nH]2)c2ccsc2CC1
inactive: Potency [3] | Potency [4] | Potency [7] | max response [8] -3.3% | outcome [14] | Potency [9] | Potency [10]
active: Potency [5] 12 µM | Potency [13] 3.38 µM | Potency [6] 10.6 µM

O=C1N[C@@H](Cc2ccccc2)CN2CCCC[C@@H]12
inactive: Potency [2] | Potency [3] | Potency [6] | Potency [7] | max response [8] 1.17% | outcome [14] | Potency [9] | Potency [10] | Potency [11]

COc1cc(N2CCN(C)CC2)ccc1N
inactive: Potency [2] | Potency [3] | Potency [4] | Potency [5] | Potency [13] | max response [8] -1.04% | Potency [9] | Potency [10] | Potency [11]
-4.23%: activity change, negative = inhibition [16]
-3.44%: activity [17]
active: Potency [6] 1.19 µM
-7.03%: activity [15]

CO[C@@H]1[C@H](O)[C@@H](O[C@@H]2C[C@H]3CC[C@@H]4C(CC[C@]5(C)[C@@H](C6=CC(=O)OC6)CC[C@]45O)[C@@]3(C)[C@H](O)C2)O[C@H](C)[C@@H]1O (some centres undefined)
active: Potency [8] 0.448 µM | Potency [9] 0.631 µM | Potency [10] 0.891 µM | Potency [11] 0.251 µM
inactive: Potency [2] | Potency [4] | Potency [6]

Oc1ccc2c3c1O[C@H]1c4[nH]c5c(N=C=S)cccc5c4C[C@@]4(O)[C@@H](C2)N(CC2CC2)CC[C@]314
inactive: Potency [3] | Potency [6] | max response [8] -18.9% | outcome [14] | Potency [9] | Potency [11]

CC(=O)O[C@H]1CN2CCC1CC2
inactive: Potency [1] | Potency [3] | Potency [6] | Potency [7] | outcome [8] | Potency [9] | Potency [10] | Potency [11]

COc1ccc(CN(C(=O)[C@@H](N)Cc2c(C)cc(C(N)=O)cc2C)[C@@H](C)c2ncc(-c3ccccc3)[nH]2)cc1C(=O)O
inactive: Potency [2] | Potency [4] | Potency [18] | Potency [6] | max response [8] 2.03% | Potency [9] | Potency [10] | Potency [11]

Cc1c(N2C(=O)[C@@H]3[C@H](O)CCN3C2=O)ccc(C#N)c1Cl
inactive: Potency [2] | Potency [3] | Potency [5] | max response [8] -9.81% | outcome [14] | Potency [9] | Potency [10]

CS[C@]1(CO)C(=O)N2[C@H]3C(=CC=C[C@@H]3O)C[C@@]2(SC)C(=O)N1C
inactive: Potency [1] | Potency [4] | outcome [8] | Potency [12] | Potency [10] | Potency [11]

COC(=O)CC1CC2(C(=O)c3c(O)cccc3C2(O)C(=O)OC)C(C)O1 (centres undefined)
inactive: Potency [2] | Potency [3] | Potency [4] | Potency [7] | max response [8] 3.88% | outcome [14] | Potency [9] | Potency [10] | Potency [11]

CC1CCCC(O)CC(=O)Cc2cc(O)cc(O)c2C(=O)O1 (centres undefined)
inactive: Potency [2] | Potency [3] | Potency [4] | Potency [7] | max response [8] 8.3% | outcome [14] | Potency [9] | Potency [10] | Potency [11]

CN1CCc2cc3c(cc2C1C1OC(=O)c2c1ccc1c2OCO1)OCO3 (centres undefined)
inactive: Potency [2] | Potency [3] | Potency [4] | Potency [6] | Potency [7] | max response [8] -4.22% | Potency [9] | Potency [10] | Potency [11]

COC1C=CC23c4cc5c(cc4COC2(O)CN(C)C3C1)OCO5 (centres undefined)
inactive: Potency [1] | Potency [2] | Potency [4] | Potency [7] | outcome [8] | outcome [14] | Potency [9] | Potency [10]

C=CC(C)(C)c1[nH]c2c(CC=C(C)C)cc(CC=C(C)C)cc2c1C[C@@H]1NC(=O)[C@H](C)NC1=O
inactive: Potency [1] | Potency [2] | Potency [3] | Potency [4] | Potency [6] | Potency [7] | outcome [8] | Potency [9] | Potency [10] | Potency [11]

NC(=O)c1ncn2c1CN=C(c1ccccc1Br)c1cc(F)ccc1-2
inactive: Potency [2] | Potency [3] | Potency [4] | Potency [5] | Potency [13] | Potency [6] | Potency [7] | max response [8] 5.47% | Potency [9] | Potency [10] | Potency [11]

CC[C@H]1C2CC3[C@@H]4N(C)c5ccccc5[C@]45C[C@@H]([C@H]2[C@H]5O)N3[C@H]1O
inactive: Potency [2] | Potency [3] | max response [8] 2.51% | outcome [14] | Potency [9] | Potency [10] | Potency [11]
